In PubChem BioAssay (NCI) one finds growth inhibition data, which are given here for nine molecules.

The structures appear in SMILES notation. Compounds without any hit were thinned out: in the full panel of roughly 79,000, 15% have a hit. A number with no mark means an inactive call. The source made the active and inactive calls. No stated cut-off is given here; in the data, active means growth inhibition above about 70%; inactive means the rest.

Assay [1] in a line: NCI Yeast Anticancer Drug Screen. Data for the rad50 strain (AID 155).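 Further: 0% = growth of vehicle-only cultures of the same strain.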 The following applies: S. cerevisiae rad50 strain growth inhibition, active compounds read high. In outline: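 A DNA repair-deficient yeast mutant serves as the test organism; compound-induced growth inhibition is calculated against vehicle-treated cells.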
Assay [2] in a line: NCI Yeast Anticancer Drug Screen. Data for the mec2-1 strain (AID 157). The following applies: S. cerevisiae mec2-1 strain, active compounds read high. In outline:
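Test agents were screened against the mec2-1 yeast strain, with defined DNA repair or cell cycle alteration. Growth was scored as inhibition against vehicle-only controls.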

Assay [3] is described as follows: NCI Yeast Anticancer Drug Screen. Data for the sgs1 mgt1 strain (AID 161).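 Further: 0% = growth of cultures given vehicle only.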 The conditions noted are these: S. cerevisiae sgs1 mgt1 strain, active compounds read high. In outline:
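Genetically altered yeast, compound exposure, growth inhibition relative to vehicle.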

Assay [4] in a line: NCI Yeast Anticancer Drug Screen. Data for the cln2 rad14 strain (AID 165).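 Further: 0% = growth equal to vehicle treated cultures.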 The following applies: S. cerevisiae cln2 rad14 strain, active compounds read high. The method in brief: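 Growth of compound-exposed yeast (cln2 rad14 genotype) measured and expressed as inhibition relative to vehicle.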
A short description of assay [5]: NCI Yeast Anticancer Drug Screen. Data for the bub3 strain (AID 167). The following applies: S. cerevisiae bub3 mutant strain, active compounds read high. In outline: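 Inhibition values come from growth of compound-treated mutant yeast normalised to vehicle-treated controls.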
The nature of assay [6]: NCI Yeast Anticancer Drug Screen. Data for the mlh1 rad18 strain (AID 175). The following applies: S. cerevisiae mlh1 rad18 strain growth inhibition, active compounds read high. The method in brief: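 In this whole-cell yeast screen, a strain with altered DNA damage repair is challenged with compound, and its growth is measured against matched vehicle-treated controls.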
Setting [7] is: at 5.0 µM (retest, dose inferred, filed as 0.5).
Where [8] appears, read: at 50.0 µM (retest, dose inferred, filed as 5.0).

In the case of `COc1ccc2c(c1)OC(c1ccccc1O)CC2=O` (configuration not stated), the growth inhibition is 0% in assay [1] (setting [7]); -17% in assay [1] (setting [8]); 55.9% in assay [1] (at 50.0 µM); -44% in assay [2] (setting [7]); -30% in assay [2] (setting [8]); 24.1% in assay [2] (at 50.0 µM). Further, the growth inhibition is -10% in assay [3] (setting [7]); 11% in assay [3] (setting [8]); 72.1% (active) in assay [3] (at 50.0 µM); -14% in assay [4] (setting [7]); 12% in assay [4] (setting [8]); 20.7% in assay [4] (at 50.0 µM). The growth inhibition in assay [5] (setting [7]) is -2%; in assay [5] (setting [8]) it was -9%; in assay [5] (at 50.0 µM), 55.5%; in assay [6] (setting [7]) it was -70%; in assay [6] (setting [8]), -34%; in assay [6] (at 50.0 µM), 36.5%.
With `CCSC(=Nc1nc2ccc(NC(C)=O)cc2s1)SCC`, the growth inhibition in assay [1] (setting [7]) was 5%; in assay [1] (setting [8]), 96% (active); in assay [1] (at 50.0 µM), 97.2% (active); in assay [2] (setting [7]), -3%; in assay [2] (setting [8]), 97% (active); in assay [2] (at 50.0 µM), 98% (active). In addition, the growth inhibition was -1% in assay [3] (setting [7]); 97% (active) in assay [3] (setting [8]); 98.5% (active) in assay [3] (at 50.0 µM); -3% in assay [4] (setting [7]); 83% (active) in assay [4] (setting [8]); 96.5% (active) in assay [4] (at 50.0 µM). For the same molecule, the growth inhibition in assay [5] (setting [7]) is -2%; in assay [5] (setting [8]) it was 94% (active); in assay [5] (at 50.0 µM), 96% (active); in assay [6] (setting [7]), -2%; in assay [6] (setting [8]) it was 96% (active); in assay [6] (at 50.0 µM) it was 97.5% (active).
In the case of `CC1(c2ccc(O)cc2)CC(C)(c2ccc(O)cc2)C1` (configuration not stated), the growth inhibition was 81% (active) in assay [1] (setting [7]); 93% (active) in assay [1] (setting [8]); 94.8% (active) in assay [1] (at 50.0 µM); 32% in assay [2] (setting [7]); 82% (active) in assay [2] (setting [8]); 93.2% (active) in assay [2] (at 50.0 µM). Moreover, the growth inhibition was 67% in assay [3] (setting [7]); 91% (active) in assay [3] (setting [8]); 91.9% (active) in assay [3] (at 50.0 µM); 41% in assay [4] (setting [7]); 87% (active) in assay [4] (setting [8]); 94.2% (active) in assay [4] (at 50.0 µM). Further, the growth inhibition in assay [5] (setting [7]) is 87% (active); in assay [5] (setting [8]), 91% (active); in assay [5] (at 50.0 µM) it was 95.2% (active); in assay [6] (setting [7]) it was 86% (active); in assay [6] (setting [8]), 89% (active); in assay [6] (at 50.0 µM) it was 92.8% (active).
Consider `O=S(c1ccccc1)c1c(Cl)c(Cl)nc(Cl)c1Cl` (configuration not stated), for which the growth inhibition in assay [1] (setting [7]) is 97% (active); in assay [1] (setting [8]), 99% (active); in assay [1] (at 50.0 µM), 99.2% (active); in assay [2] (setting [7]), 99% (active); in assay [2] (setting [8]), 99% (active); in assay [2] (at 50.0 µM), 99.6% (active). For the same molecule, the growth inhibition in assay [3] (setting [7]) is 99% (active); in assay [3] (setting [8]) it was 99% (active); in assay [3] (at 50.0 µM), 99.5% (active); in assay [4] (setting [7]) it was 95% (active); in assay [4] (setting [8]), 99% (active); in assay [4] (at 50.0 µM), 99.6% (active). Further, the growth inhibition was 98% (active) in assay [5] (setting [7]); 99% (active) in assay [5] (setting [8]); 99.5% (active) in assay [5] (at 50.0 µM); 99% (active) in assay [6] (setting [7]); 99% (active) in assay [6] (setting [8]); 99.5% (active) in assay [6] (at 50.0 µM).
Regarding `O=C(O)C1C2CC3CC(C2)CC1C3` (configuration not stated), the growth inhibition in assay [1] (setting [7]) was 2%; in assay [1] (setting [8]) it was 42%; in assay [1] (at 50.0 µM), 20%; in assay [2] (setting [7]) it was 8%; in assay [2] (setting [8]), 47%; in assay [2] (at 50.0 µM) it was 5.85%. Also, the growth inhibition in assay [3] (setting [7]) was 7%; in assay [3] (setting [8]), 60%; in assay [3] (at 50.0 µM) it was -4.9%; in assay [4] (setting [7]) it was 3%; in assay [4] (setting [8]), 21%; in assay [4] (at 50.0 µM), -67.8%. The growth inhibition in assay [5] (setting [7]) is 16%; in assay [5] (setting [8]) it was 86% (active); in assay [5] (at 50.0 µM), 75.5% (active); in assay [6] (setting [7]), 0%; in assay [6] (setting [8]), 82% (active); in assay [6] (at 50.0 µM), 9.35%.
Take `CCN=C(N)Nc1nc(-c2ccc(Cl)cc2)cs1`: the growth inhibition in assay [1] (setting [7]) was 10%; in assay [1] (setting [8]), 99% (active); in assay [1] (at 50.0 µM), 98.8% (active); in assay [2] (setting [7]) it was 0%; in assay [2] (setting [8]) it was 99% (active); in assay [2] (at 50.0 µM), 96.8% (active). Also, the growth inhibition was 8% in assay [3] (setting [7]); 99% (active) in assay [3] (setting [8]); 91.8% (active) in assay [3] (at 50.0 µM); 9% in assay [4] (setting [7]); 99% (active) in assay [4] (setting [8]); 76.3% (active) in assay [4] (at 50.0 µM). For the same molecule, the growth inhibition in assay [5] (setting [7]) is 7%; in assay [5] (setting [8]) it was 98% (active); in assay [5] (at 50.0 µM), 96.3% (active); in assay [6] (setting [7]) it was 9%; in assay [6] (setting [8]) it was 99% (active); in assay [6] (at 50.0 µM), 96.8% (active).
As for `CC(=O)O[C@@H]1c2c(c3c(=O)c4cccc(O)c4c(=O)c=3c2=[N+]=[N-])[C@H](OC(C)=O)[C@@H](OC(C)=O)[C@]1(C)O`, the growth inhibition in assay [1] (setting [7]) is 99% (active); in assay [1] (setting [8]) it was 99% (active); in assay [1] (at 50.0 µM), 92% (active); in assay [2] (setting [7]) it was 99% (active); in assay [2] (setting [8]), 99% (active); in assay [2] (at 50.0 µM) it was 93.7% (active). Moreover, the growth inhibition was 99% (active) in assay [3] (setting [7]); 99% (active) in assay [3] (setting [8]); 93% (active) in assay [3] (at 50.0 µM); 99% (active) in assay [4] (setting [7]); 99% (active) in assay [4] (setting [8]); 91.3% (active) in assay [4] (at 50.0 µM). Also, the growth inhibition in assay [5] (setting [7]) is 98% (active); in assay [5] (setting [8]), 99% (active); in assay [5] (at 50.0 µM) it was 91.4% (active); in assay [6] (setting [7]), 99% (active); in assay [6] (setting [8]), 99% (active); in assay [6] (at 50.0 µM) it was 91.6% (active).
`COc1ccccc1C(=O)Nc1ccc(Cl)c(C(=O)OC(C)C)c1`: the growth inhibition in assay [1] (setting [7]) is 16%; in assay [1] (setting [8]) it was 33%; in assay [1] (at 50.0 µM), -1.8%; in assay [2] (setting [7]), 7%; in assay [2] (setting [8]), 20%; in assay [2] (at 50.0 µM), 22.2%. In addition, the growth inhibition was 14% in assay [3] (setting [7]); -32% in assay [3] (setting [8]); 70.8% (active) in assay [3] (at 50.0 µM); 14% in assay [4] (setting [7]); 38% in assay [4] (setting [8]); 58.6% in assay [4] (at 50.0 µM). For the same molecule, the growth inhibition in assay [5] (setting [7]) was 13%; in assay [5] (setting [8]) it was 47%; in assay [5] (at 50.0 µM), 73.2% (active); in assay [6] (setting [7]), 15%; in assay [6] (setting [8]) it was 65%; in assay [6] (at 50.0 µM), 28.7%.
On to `O=C1C=CCCCC1(c1ccccc1)c1ccccc1`, for which the growth inhibition in assay [1] (setting [7]) is 2%; in assay [1] (setting [8]), 8%; in assay [1] (at 50.0 µM), 77.5% (active); in assay [2] (setting [7]) it was 0%; in assay [2] (setting [8]), 14%; in assay [2] (at 50.0 µM), 70.3% (active). The growth inhibition in assay [3] (setting [7]) was 5%; in assay [3] (setting [8]) it was 15%; in assay [3] (at 50.0 µM), 85.4% (active); in assay [4] (setting [7]), 9%; in assay [4] (setting [8]), 4%; in assay [4] (at 50.0 µM) it was 19.9%. The growth inhibition in assay [5] (setting [7]) is -3%; in assay [5] (setting [8]), -6%; in assay [5] (at 50.0 µM) it was 52.2%; in assay [6] (setting [7]), -3%; in assay [6] (setting [8]), 12%; in assay [6] (at 50.0 µM), 73.6% (active).
